Test results reported in the supplement of paper PMC13380429.

Tested on: Vero E6 infected with SARS-CoV-2
Test: inhibition of SARS-CoV-2 cytopathic effect; higher = more antiviral protection, active = above 15
Settings: 48 h

Measured: inhibition of SARS-CoV-2 cytopathic effect

C#Cc1cccc(Nc2ncnc3cc4c(cc23)OCCOCCOCCO4)c1 [icotinib]
inactive: 1 nM 1.1% | 8.33 nM 0.11% | 100 nM -1.65% | 833.33 nM -2.37% | 10000 nM -5.92%

C#CCN[C@@H]1CCc2ccccc21 [rasagiline]
inactive: 1 nM 0.63% | 8.33 nM -1.47% | 100 nM -1.63% | 833.33 nM -1.24% | 10000 nM -0.6%

CN(C)Cc1c(C(=O)NCCOc2ccc(C(=O)NO)cc2)oc2ccccc12
inactive: 1 nM -1.08% | 8.33 nM 3.14% | 100 nM -1.35% | 833.33 nM -15.5% | 10000 nM -26.9%

O=C(O)Cn1c2c(c3cc(F)ccc31)CN(C(=O)c1cccc3ccccc13)CC2 [setipiprant]
inactive: 1 nM -1.54% | 8.33 nM -1.86% | 100 nM -0.37% | 833.33 nM -0.82% | 10000 nM -0.76%

O=C(O)c1cc(=O)c2ccccc2o1 [chromocarb]
inactive: 1 nM -1.09% | 8.33 nM -0.13% | 100 nM -0.55% | 833.33 nM 3.21% | 10000 nM -0.51%

Cc1cc(C)nc(SCC(=O)Nc2ncc(Cc3cccc4ccccc34)s2)n1
inactive: 1 nM 0.9% | 8.33 nM -1.68% | 100 nM 1.78% | 833.33 nM 0.63% | 10000 nM 2.48%

CCCCOc1cc(C(=O)NCCN(CC)CC)c2ccccc2n1 [cinchocaine]
inactive: 1 nM -2.14% | 8.33 nM -0.71% | 100 nM 1.11% | 833.33 nM 3.8% | 10000 nM 0.77%

Nc1nc(-c2nn(Cc3ccccc3F)c3ncccc23)ncc1C1CC1
inactive: 1 nM 1.54% | 8.33 nM 2.15% | 100 nM -0.39% | 833.33 nM -2.42% | 10000 nM -5.17%

Nc1ccc(C(=O)Oc2ccccc2)c(O)c1 [phenyl-aminosalicylate]
inactive: 1 nM -11% | 8.33 nM -5.77% | 100 nM -10.6% | 833.33 nM -10.7% | 10000 nM -9.73%

C[C@]12CC[C@@H]3c4ccc(OS(=O)(=O)O)cc4CC[C@H]3[C@@H]1CCC2=O [estropipate]
inactive: 1 nM -1.99% | 8.33 nM 1.92% | 100 nM 0.66% | 833.33 nM 1.96% | 10000 nM -6.12%

CCCNC(=O)Nc1ccc(Oc2ncnc3cc(OC)c(OC)cc23)cc1Cl
inactive: 1 nM 0.58% | 8.33 nM 0.62% | 100 nM 1.2% | 833.33 nM 0.47% | 10000 nM -2.74%

COc1ccc(-c2sc(NC(=O)C(C)(C)C)nc2C)cc1S(=O)(=O)Nc1ccc(O)cc1 [PI4KIII-beta-inhibitor-1]
inactive: 1 nM -2.8% | 8.33 nM -1.82% | 100 nM 0.52% | 833.33 nM 0.18% | 10000 nM 5.19%

Cc1cc(C(=O)Nc2nc3cccc(Cl)c3n2[C@@H]2CCCCN(C(=O)/C=C/CN(C)C)C2)ccn1
inactive: 1 nM 2.52% | 8.33 nM -0.94% | 100 nM 0.57% | 833.33 nM -8.44% | 10000 nM 10.4%

COc1c(C)c(C(=O)c2ccc(N)c(C(=O)O)c2)n2ccccc12
inactive: 1 nM -2.54% | 8.33 nM 1.8% | 100 nM 0.21% | 833.33 nM -1.06% | 10000 nM -1.34%

Cc1ccc(C[N+](C)(C)C)o1 [5-methylfurmethiodide]
inactive: 1 nM -1.33% | 8.33 nM -0.75% | 100 nM -0.64% | 833.33 nM -0.84% | 10000 nM 0.7%

CC1CNc2c(cccc2S(=O)(=O)N[C@@H](CCCNC(=N)N)C(=O)N2CC[C@@H](C)C[C@@H]2C(=O)O)C1 (mixture of isomers) [argatroban]
inactive: 1 nM -2.89% | 8.33 nM 2.45% | 100 nM 0.37% | 833.33 nM 0.05% | 10000 nM -0.11%

CCN1CCC[C@H]1CNC(=O)c1c(OC)ccc(Br)c1OC [remoxipride]
inactive: 1 nM -2.39% | 8.33 nM 2.05% | 100 nM 0.28% | 833.33 nM 0.51% | 10000 nM -1.54%

CCOC(=O)CSCCC1NC(C(=O)O)CS1 (stereo not given) [letosteine]
inactive: 1 nM -0.45% | 8.33 nM -0.54% | 100 nM 3.16% | 833.33 nM 2.53% | 10000 nM 5.67%

O=C(O)Cc1ccccc1Nc1c(Cl)cccc1Cl [diclofenac]
inactive: 1 nM 1.25% | 8.33 nM 0.03% | 100 nM 0.38% | 833.33 nM -0.74% | 10000 nM 0.2%

O=[N+]([O-])c1cc2nc(O)c(O)nc2cc1[N+](=O)[O-]
inactive: 1 nM -4.28% | 8.33 nM -0.96% | 100 nM -0.81% | 833.33 nM -1.99% | 10000 nM 0.49%
